Assay results published in PubChem BioAssay AID1851 (National Center for Advancing Translational Sciences (NCATS), 2009).
Hit rate of the full screen: of about 16,000 compounds, about 5,800 (36%) were called active. Inconclusive results (about 23%) are left out. The call rests on the fitted dose curve; in most records, active means well fitted curve in the direction sought with a large enough effect; inconclusive means small, poorly fitted or top-dose-only effect, or effect the other way; inactive means no such curve, though single readings can be large or run the other way. The list shows a part of the results. Where a structure was tested more than once in an assay, its records may differ in their call.

Target: Cytochrome P450 2C19 (Homo sapiens) (UniProt P33261)
Assay: Cytochrome panel assay with activity outcomes
Settings: recombinant CYP, pro-luciferin dealkylation, luminescence, p450-cyp2c19; series mostly up to 57.1 µM
On the % scale 0 is the no-effect control and ±100 the full control effect.

Chain of Cytochrome P450 2C19 (Homo sapiens) (P33261 whole entry, looked up): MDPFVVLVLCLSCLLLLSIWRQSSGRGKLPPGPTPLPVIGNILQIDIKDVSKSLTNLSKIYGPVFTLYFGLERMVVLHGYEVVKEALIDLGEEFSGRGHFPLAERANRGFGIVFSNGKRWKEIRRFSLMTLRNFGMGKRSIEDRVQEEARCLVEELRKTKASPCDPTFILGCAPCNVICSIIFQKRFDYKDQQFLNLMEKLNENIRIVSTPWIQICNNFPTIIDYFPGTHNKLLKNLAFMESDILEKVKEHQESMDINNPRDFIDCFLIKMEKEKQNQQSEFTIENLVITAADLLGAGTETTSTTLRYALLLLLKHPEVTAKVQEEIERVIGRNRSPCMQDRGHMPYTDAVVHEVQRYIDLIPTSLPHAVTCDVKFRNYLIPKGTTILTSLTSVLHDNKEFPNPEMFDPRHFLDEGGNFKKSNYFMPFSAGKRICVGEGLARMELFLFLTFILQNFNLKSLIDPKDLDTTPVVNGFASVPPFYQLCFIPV

| Structure (SMILES) | AC50 | activity, negative = inhibition |
| --- | --- | --- |
| CC(Sc1ccc2c(c1)OCCO2)C(=O)Nc1ncc(Cl)cc1Cl (stereo unspecified) | 2.82 µM (active) |  |
| COc1ccc(OC)c(Nc2nc(-c3sc(NC(=O)c4ccccc4)nc3C)cs2)c1 | 6.31 µM (active) |  |
| Cn1c(N)c(C(=O)CSc2ccc3c(c2)OCCO3)c(=O)n(C)c1=O | 5.62 µM (active) |  |
| C=CCN1CCc2c(cc(O)c(O)c2Br)[C@H](c2ccccc2)C1 | inactive |  |
| COCCn1c(=O)c(-c2cccs2)nc2cnc(N3CCN(C)CC3)nc21 | inactive |  |
| CC(C)[C@@H]1[C@H]2CC[C@H](C2)[C@H]1N | inactive |  |
| Cc1noc(C)c1-c1nccc(NCCN2CCOCC2)n1 | inactive |  |
| COc1ncc2nc(-c3ccccc3)c(=O)n(C)c2n1 | inactive |  |
| CC1CC(C)CN(C(=O)CSc2nnc(CSc3ncccn3)n2C)C1 (stereo unspecified) | 14.1 µM (active) |  |
| COC(=O)c1cc2c(ccn2-c2ccc(F)cc2)n1C(C)C | 2 µM (active) |  |
| COc1ccc(C(=O)N2CCC3(CCN(Cc4ccncc4)CC3)CC2)cc1 | inactive |  |
| Cc1ccc(C(C2C(=O)CC(C)(C)CC2=O)C2C(=O)CC(C)(C)CC2=O)s1 | 11.2 µM (active) |  |
| O=P(Cc1cc[n+]([O-])cc1)(c1ccccc1)c1ccccc1 | 15.8 µM (active) |  |
| COc1ccc(-c2nc(C(=O)N3CCN(C)CC3)sc2-c2ccc(OC)cc2)cc1 | inactive |  |
| COC(=O)C(CCSC)NC(=O)c1cccc([N+](=O)[O-])c1 (stereo unspecified) | 14.1 µM (active) |  |
| Cc1ccc(C(=O)C(OC(=O)CN2C(=O)c3ccccc3C2=O)c2ccccc2)cc1 (stereo unspecified) | 3.55 µM (active) |  |
| NC(=O)c1ccc(NC(=O)C2CCCO2)cc1 (stereo unspecified) | inactive |  |
| CCOC(=O)c1sc(NC(=O)CSc2n[nH]c(-c3ccc(Cl)cc3Cl)n2)c(C#N)c1C | 2.24 µM (active) |  |
| COc1ccc(CNc2cc(-c3ccccc3Cl)ncn2)c(OC)c1 | 2 µM (active) |  |
| O=C(Nc1ccc2c(c1)OCCO2)c1cccc2nc3ccccc3nc12 | 4.47 µM (active) |  |
| CCn1c2ccccc2c2cc(NC(=O)CSc3nnc(-c4ccc(OC)c(OC)c4)n3N)ccc21 | 7.94 µM (active) |  |
| O=C1CSC(c2ccccc2F)N1c1cc(Cl)ccc1O (stereo unspecified) | 0.891 µM (active) |  |

| Structure (SMILES) | AC50 | activity, negative = inhibition |
| --- | --- | --- |
| Cc1cc(N(CN2CCCC2=O)C(=O)c2ccc(F)cc2)no1 | inactive |  |
| COCCCNC(=O)C1C2C=CC3(CN(Cc4ccc(C)cc4)C(=O)C13)O2 (stereo unspecified) | inactive |  |
| CCOC(=O)C1=C(N)n2c(s/c(=C/c3ccccc3)c2=O)=C(C(=O)OCC)C1c1ccccc1 (stereo unspecified) | inactive |  |
| c1cncc(-c2cncnc2NCc2cccs2)c1 | inactive |  |
| COc1ccc2nccc(C(=O)O)c2c1 | inactive |  |
| COc1ccccc1CN1CCC2(CC1)CCN(C(=O)c1ccco1)CC2 | inactive |  |
| NC1=C2NC=N[C@@H]2N(C/C=C\c2ccccc2)C=N1 |  | 7.43% [at 11.4 µM] (inactive) |
| COCCn1c(=O)c(-c2ccc(Cl)cc2)nc2cnc(N3CCOCC3)nc21 | inactive |  |
| O=C(c1ccco1)N1CCC[C@@]2(CCN(c3ccccc3)C2)C1 | 5.01 µM (active) |  |
| O=C(OCn1ncc(Cl)c(Cl)c1=O)c1cccc(C(F)(F)F)c1 | 2.24 µM (active) |  |
| O=C(c1cccc(F)c1)N1CCC2(CC1)CN(c1ccc(-c3ccccc3)cc1)C2 | inactive |  |
| COc1ccc2cc3cc(C(=O)NCc4ccccn4)oc3nc2c1 | inactive |  |
| COc1ccc2c(c1)C(c1ccc([N+](=O)[O-])cc1)=NNC(c1ccco1)=N2 | 7.08 µM (active) |  |
| CC(=O)N[C@@H](CC(=O)O)C(=O)O |  | 26.4% [at 25.6 µM] (inactive) |
| Nc1nc(Cl)cc(N2CCOCC2)n1 | inactive |  |
| CCOC(=O)C(=CNc1cccc(C)c1C)C(=O)OCC | inactive |  |
| COc1ccccc1NC(=O)CN1CCC(C(=O)c2ccc(F)cc2)CC1 | 5.01 µM (active) |  |
| Cc1[nH]n2c(=O)c3c(nc2c1-c1cccc2ccccc12)CCC3 | 8.91 µM (active) |  |
| C[C@@]12CC(=O)[C@@H]3[C@@H](CCC4=CC(=O)CC[C@]43C)[C@@H]1CC=C2CC(=O)O |  | 30.4% [at 11.4 µM] (inactive) |
| COc1ccc(N(C(=O)COc2ccccc2OC)S(=O)(=O)c2ccc(C)cc2)cc1 | 5.01 µM (active) |  |
| c1ccc(C[C@@H](Nc2cccnc2)c2ccccc2)cc1 | 1 µM (active) |  |
| CCN(CC)CC[n+]1ccc2c(C)c3[nH]c4ccccc4c3c(C)c2c1 |  | 2.93% [at 11.4 µM] (inactive) |

| Structure (SMILES) | AC50 | activity, negative = inhibition |
| --- | --- | --- |
| CN1CCCCC1=NCCCn1cnc2c1c(=O)n(C)c(=O)n2C | inactive |  |
| O=C(c1cccc(F)c1)N1CCC2(CC1)CCN(c1ccc(-c3ccccc3)cc1)CC2 | inactive |  |
| COc1ccc(C(=O)NCc2ccc(-c3nc4ccccc4s3)cc2)cc1 | 7.94 µM (active) |  |
| CCCN[C@@H](C)C(=O)Nc1c(C)csc1C(=O)OC |  | -40.8% [at 25.6 µM] (inactive) |
| Cc1cccc(CN(C)CCc2ccccn2)c1 | 15.8 µM (active) |  |
| CC(C)OCCCN1CN(S(=O)(=O)c2cccc(Cl)c2)c2nc3ccccc3nc21 | 3.16 µM (active) |  |
| CSc1nc(-c2ccc(C)cc2)[nH]c1S(=O)(=O)c1ccccc1 | 8.91 µM (active) |  |
| CC(=O)Nc1ccc(OC[C@@H](O)CNC(C)C)cc1 | inactive |  |
| Clc1ccc(COc2ccccn2)cc1Cl | 2.24 µM (active) |  |
| NS(=O)(=O)c1cc(C(=O)O)c(O)c2ccccc12 |  | -24.4% [at 11.4 µM] (inactive) |
| COc1cc(/C=N/NC(=O)c2cccnc2)ccc1OC(=O)c1ccc2c(c1)OCO2 | inactive |  |
| C[C@@H]1CN2[C@H](c3ccc(Br)cc3)[C@H](C)CC[C@H]2C(=O)O1 |  | -28.6% [at 11.4 µM] (inactive) |
| c1ccc(-c2nc(CSc3n[nH]c(-c4cccs4)n3)cs2)cc1 | 1.12 µM (active) |  |
| C[C@@H](CN1c2ccccc2Sc2ccccc21)N(C)C | inactive |  |
| C=CCOc1c(Br)cc(CNc2ccc(NC(=O)C(C)C)c(OC)c2)cc1OC | 3.55 µM (active) |  |
| CCC(=O)Nc1ccccc1C(=O)OCC(=O)c1ccccc1 | 3.55 µM (active) |  |
| O=C(CN1CCN(c2ccc(Cl)cc2)CC1)Nc1ccc(F)c(F)c1 | 7.94 µM (active) |  |
| Cc1cc2c(s1)CCCCC(=O)N2 | 22.4 µM (active) |  |
| CC(CCc1ccccc1)NC(=O)C(=O)NCCO (stereo unspecified) | 31.6 µM (active) |  |
| O=C1CCCN1CC(CN1CCOCC1)Sc1nnnn1-c1ccccc1 (stereo unspecified) | 14.1 µM (active) |  |
| O=c1c2cc(Br)ccc2[nH]c(=S)n1Cc1cccnc1 | 1.58 µM (active) |  |
| O=C(NC1CCCC1)C(c1ccc(F)cc1)N(Cc1ccc(F)cc1)C(=O)c1ccn[nH]1 (stereo unspecified) | 5.01 µM (active) |  |
